One assay concerns Staphylococcus aureus. Particulars: Concentration 32 ug.mL-1; ASSAY_TEST Inhibition of Bacterial Growth; detection method Absorption (OD600); MEDIA CAMHB; plate type 384well; NBS; CORNING #3640; time 18 hr.
The test system of the next assay is Escherichia coli. Particulars: Concentration 32 ug.mL-1; ASSAY_TEST Inhibition of Bacterial Growth; detection method Absorption (OD600); MEDIA CAMHB; plate type 384well; NBS; CORNING #3640; time 18 hr.

This note sets out measurements from ChEMBL document CHEMBL4513143, “CO-ADD screening of University of Natural Resources and Life (Austria) compounds”.

The term Inhibition denotes the drop in the measured response relative to a control, in per cent. Low readings indicate little suppression, high ones strong suppression.

Entries with a potency or affinity are not part of this list.

As to `[N-]=[N+]=NC[C@H]1OC(O)[C@@H](O)[C@@H]1O` (some centres not stated), the values for the Inhibition in the assay with Staphylococcus aureus and with Escherichia coli were 29.31% and 18.39%, respectively.
